Experimental findings from the supplement of paper PMC11537057 are described below.

Where a name gives a salt, the structure may show the parent alone. Among all 1,700 compounds or so, about 15 (0.9%) showed activity.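 The calls were made as follows: active = infection cut by 80% or more with cell growth above 90% in both runs; inactive = the rest.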 The list comes from a sample in which actives are over-represented; it also holds similar structures and randomly drawn compounds.

This assay relates to HSV-1 strain 17 YFP-ICP4 in A549. In words: HSV-1 infection relative to DMSO (ICP4-YFP per H2B-RFP signal); higher = more viral infection (less antiviral activity), active = hit call of the paper. The note with it: 10 µM; 48 h; MOI: 0.1. The procedure:
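Selleck FDA-approved library (L1300) screened in duplicate at 10 µM on A549 H2B-mRuby cells in 384-well plates, infected with HSV-1 strain 17 YFP-ICP4 at MOI 0.1 one hour before drug addition. Imaged after 2 days at 37°C. Cell growth (H2B-RFP) and infection (ICP4-YFP) are expressed as % of DMSO-treated wells. Hits: growth >90% and infection <20% of DMSO.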
Regarding `CNC[C@H](O)[C@@H](O)[C@H](O)[C@H](O)CO.CNC[C@H](O)[C@@H](O)[C@H](O)[C@H](O)CO.O=C([O-])CN(CCN(CC(=O)[O-])CC(=O)O)CCN(CC(=O)[O-])CC(=O)O.[Gd+3]` [Gadopentetate Dimeglumine], the HSV-1 infection is 77.6% (inactive).

Take `COc1ccccc1OCCN` [Carvedilol EP IMpurity E]: the HSV-1 infection was 82.6% (inactive).

Turning to `CC(C)[C@H]1C(=O)N[C@@H](CCCN=C(N)N)C(=O)NCC(=O)N[C@@H](CC(=O)O)C(=O)N[C@H](Cc2ccccc2)C(=O)N1C`, the HSV-1 infection is 86.4% (inactive).

For the compound `CNC(=O)c1ccc2cc([C@@]3(O)CCn4cncc43)ccc2c1` [TAK-700 (Orteronel)], the HSV-1 infection is 58.5% (inactive).

With `Cc1cccc(C)c1N(CC(=O)Nc1ccc(-c2ncon2)cc1)C(=O)C1CCS(=O)(=O)CC1` [Amenamevir], the HSV-1 infection was 2.63% (active).

As to `[OH][Al]([OH])[OH]` [Aluminium hydroxide], the HSV-1 infection was 113% (inactive).

For `COc1ccc([C@]2(C#N)CC[C@@H](C(=O)O)CC2)cc1OC1CCCC1` [Cilomilast], the HSV-1 infection is 94% (inactive).

Take `COc1cc(O)c(C(=O)Nc2nc(C(=O)NCCN(C(C)C)C(C)C)cs2)cc1OC` [Acotiamide hydrochloride]: the HSV-1 infection is 75.1% (inactive).

In the case of `COc1cc(O)c(C(=O)Nc2nc(C(=O)NCCN(C(C)C)C(C)C)cs2)cc1OC` [Acotiamide], the HSV-1 infection is 116% (inactive).

As to `Cc1c(-c2ccc(O)cc2)n(Cc2ccc(OCCN3CCCCCC3)cc2)c2ccc(O)cc12` [Bazedoxifene HCl], the HSV-1 infection was 26.6% (inactive).

For `Cc1c(-c2ccc(O)cc2)n(Cc2ccc(OCCN3CCCCCC3)cc2)c2ccc(O)cc12` [Bazedoxifene Acetate], the HSV-1 infection is 31.7% (inactive).

For `CCCSc1nc(N[C@@H]2C[C@H]2c2ccc(F)c(F)c2)c2nnn([C@@H]3C[C@H](OCCO)[C@@H](O)[C@H]3O)c2n1` [Ticagrelor], the HSV-1 infection was 87.1% (inactive).

In the case of `C[C@@H]1CCO[C@H]2Cn3cc(C(=O)NCc4ccc(F)cc4F)c(=O)c(O)c3C(=O)N12`, the HSV-1 infection is 122% (inactive).

With `Cc1cc(N2CCN([C@@H]3CN[C@H](C(=O)N4CCSC4)C3)CC2)n(-c2ccccc2)n1` [Teneligliptin hydrobromide], the HSV-1 infection is 113% (inactive).

Take `CCCCCCCCCCCCCCCCCC(=O)O` [Stearic acid]: the HSV-1 infection is 86.7% (inactive).

For `O=C([O-])[C@H](O)[C@@H](O)[C@H](O)[C@H](O)CO.O=C([O-])[C@H](O)[C@@H](O)[C@H](O)[C@H](O)CO.[Ca+2]` [Calcium gluconate], the HSV-1 infection was 83.3% (inactive).

Take `CC(=O)OCC(CCn1cnc2cnc(N)nc21)COC(C)=O` [Famciclovir]: the HSV-1 infection was 102% (inactive).

On to `Nc1nc(O)c2ncn(CCC(CO)CO)c2n1` [Penciclovir], for which the HSV-1 infection is 2.92% (active).

Turning to `CCC(=O)O[C@]1(C(=O)CCl)[C@@H](C)C[C@H]2[C@@H]3C[C@H](F)C4=CC(=O)C=C[C@]4(C)[C@@]3(F)[C@@H](O)C[C@@]21C` [Halobetasol Propionate], the HSV-1 infection was 60.2% (inactive).

Regarding `CCc1ccc(Cc2ccc3c(c2)[C@]2(OC3)O[C@H](CO)[C@@H](O)[C@H](O)[C@H]2O)cc1` [Tofogliflozin(CSG 452)], the HSV-1 infection is 92.2% (inactive).

Turning to `CC[C@H](C)[C@H](N)C(=O)O` [isoleucine], the HSV-1 infection was 114% (inactive).

Regarding `Cc1c(C(=O)NN2CCCCC2)nn(-c2ccc(Cl)cc2Cl)c1-c1ccc(Cl)cc1` [Rimonabant], the HSV-1 infection is 94.5% (inactive).

On to `CC(C)c1nc(CN(C)C(=O)N[C@@H](CCN2CCOCC2)C(=O)N[C@H](CC[C@H](Cc2ccccc2)NC(=O)OCc2cncs2)Cc2ccccc2)cs1` [Cobicistat (GS-9350)], for which the HSV-1 infection is 86.4% (inactive).

On to `CCN(c1cc(-c2ccc(CN3CCOCC3)cc2)cc(C(=O)NCc2c(C)cc(C)[nH]c2=O)c1C)C1CCOCC1` [Tazemetostat (EPZ-6438)], for which the HSV-1 infection was 106% (inactive).

For `Nc1cc(N2CCCCC2)nc(N)[n+]1OS(=O)(=O)[O-]` [Minoxidil sulphate], the HSV-1 infection was 97.8% (inactive).

As for `N[C@@H](CCC(=O)O)C(=O)[O-].[Na+]` [L-Glutamic acid monosodium salt], the HSV-1 infection is 84.3% (inactive).

In the case of `Cc1ccc(C(C)C)c(O)c1` [Thymol], the HSV-1 infection was 95.3% (inactive).

With `CCC(=O)O[C@@H]1CC(=O)O[C@H](C)C/C=C/C=C/[C@H](O)[C@H](C)C[C@H](CC=O)[C@H](O[C@@H]2O[C@H](C)[C@@H](O[C@H]3C[C@@](C)(O)[C@@H](OC(=O)CC)[C@H](C)O3)[C@H](N(C)C)[C@H]2O)[C@H]1OC` [Midecamycin], the HSV-1 infection is 96.5% (inactive).

With `CN(N=O)C(=O)NC1C(O)OC(CO)C(O)C1O` (stereo not given) [Streptozotocin (STZ)], the HSV-1 infection is 73.6% (inactive).

`O=C(O)CSc1nnc(Br)n1-c1ccc(C2CC2)c2ccccc12` [Lesinurad]: the HSV-1 infection was 87.1% (inactive).

`CCCCCOc1ccc(-c2cc(-c3ccc(C(=O)N[C@H]4C[C@@H](O)[C@@H](O)NC(=O)[C@@H]5[C@@H](O)[C@@H](C)CN5C(=O)[C@H]([C@H](O)CC(N)=O)NC(=O)[C@H]([C@H](O)[C@@H](O)c5ccc(O)c(OS(=O)(=O)O)c5)NC(=O)[C@@H]5C[C@@H](O)CN5C(=O)[C@H]([C@@H](C)O)NC4=O)cc3)no2)cc1` [Micafungin Sodium]: the HSV-1 infection was 105% (inactive).

On to `CCc1c(Cl)c(O)c(Cl)c(O)c1C(=O)O[C@H]1[C@H](O)[C@H](OC)[C@H](OC/C2=C\C=C\C[C@H](O)/C(C)=C/[C@H](CC)[C@@H](O[C@@H]3OC(C)(C)[C@@H](OC(=O)C(C)C)[C@H](O)[C@@H]3O)/C(C)=C/C(C)=C/C[C@@H]([C@@H](C)O)OC2=O)O[C@@H]1C` [Fidaxomicin], for which the HSV-1 infection was 126% (inactive).

On to `CC(=C(CCOC(=O)C(C)C)SSC(CCOC(=O)C(C)C)=C(C)N(C=O)Cc1cnc(C)nc1N)N(C=O)Cc1cnc(C)nc1N` (stereo in doubt) [Sulbutiamine], for which the HSV-1 infection is 92.2% (inactive).

For the compound `C[N+](C)(C)CC(O)CC(=O)[O-]` (racemic) [DL-Carnitine HCl], the HSV-1 infection is 94.4% (inactive).

`Nc1ccc(S(=O)(=O)Nc2cncc(Cl)n2)cc1` [Sulfalozine sodium]: the HSV-1 infection was 105% (inactive).

As for `C=C[C@]1(C)C[C@@H](OC(=O)CS[C@@H]2C[C@H]3CC[C@@H](C2)N3C)[C@]2(C)[C@H](C)CC[C@]3(CCC(=O)[C@H]32)[C@@H](C)[C@@H]1O` [Retapamulin], the HSV-1 infection is 32.7% (inactive).

Turning to `COc1cccc(-c2c(C)n(Cc3c(F)cccc3C(F)(F)F)c(=O)n(C[C@H](NCCCC(=O)O)c3ccccc3)c2=O)c1F` [Elagolix Sodium], the HSV-1 infection is 109% (inactive).

With `OC(c1ccccc1)(c1ccccc1)C12CC[N+](CCOCc3ccccc3)(CC1)CC2` [Umeclidinium bromide], the HSV-1 infection is 100% (inactive).

For the compound `CC1CNc2c(cccc2S(=O)(=O)N[C@@H](CCCNC(=N)N)C(=O)N2CC[C@@H](C)C[C@@H]2C(=O)O)C1` (stereo not given in full) [Argatroban Monohydrate], the HSV-1 infection was 97.4% (inactive).

`CC1CNc2c(cccc2S(=O)(=O)N[C@@H](CCCNC(=N)N)C(=O)N2CC[C@@H](C)C[C@@H]2C(=O)O)C1` (stereo not given in full) [Argatroban]: the HSV-1 infection was 99.1% (inactive).

Turning to `Cc1c(O)cccc1C(=O)N[C@@H](CSc1ccccc1)[C@H](O)CN1C[C@H]2CCCC[C@H]2C[C@H]1C(=O)NC(C)(C)C` [Nelfinavir Mesylate], the HSV-1 infection was 9.57% (active).

Consider `Cc1c(C(C)C)c(=O)n(-c2ccccc2)n1C` [Propyphenazone (4-Isopropylantipyrine)], for which the HSV-1 infection is 98.5% (inactive).

As to `CCCCCCC(=O)O[C@H]1CC[C@H]2[C@@H]3CCC4=CC(=O)CC[C@]4(C)[C@H]3CC[C@]12C` [Testosterone Enanthate], the HSV-1 infection is 66.7% (inactive).

On to `C=C[C@@H]1C[C@]1(NC(=O)[C@@H]1C[C@@H]2CN1C(=O)[C@H](C(C)(C)C)NC(=O)O[C@@H]1C[C@H]1CCCCCc1nc3ccc(OC)cc3nc1O2)C(=O)NS(=O)(=O)C1CC1` [Grazoprevir], for which the HSV-1 infection is 119% (inactive).

Take `CCCCCCCCCCCCC[N+](C)(C)Cc1ccccc1` [Benzalkonium chloride]: the HSV-1 infection was 65.3% (inactive).

As to `NC(=O)[C@@H](CCC(F)(F)F)N(Cc1ccc(-c2ncon2)cc1F)S(=O)(=O)c1ccc(Cl)cc1`, the HSV-1 infection was 95.4% (inactive).

Take `CCNC(=O)[C@@H]1CCCN1C(=O)[C@H](CCCN=C(N)N)NC(=O)[C@H](CC(C)C)NC(=O)[C@@H](C)NC(=O)[C@H](Cc1ccc(O)cc1)NC(=O)[C@H](CO)NC(=O)[C@H](Cc1c[nH]c2ccccc12)NC(=O)[C@H](Cc1cnc[nH]1)NC(=O)[C@@H]1CCC(=O)N1` [Alarelin Acetate]: the HSV-1 infection was 90.9% (inactive).

Consider `CC1=C(C(=O)OC(C)C)C(c2cccc([N+](=O)[O-])c2)C(C(=O)OC2CN(C(c3ccccc3)c3ccccc3)C2)=C(N)N1` (stereo not given) [Azelnidipine], for which the HSV-1 infection is 121% (inactive).

For `O=C1/C(=C2\Nc3ccc(S(=O)(=O)O)cc3C2=O)Nc2ccc(S(=O)(=O)O)cc21` [Indigo carmine], the HSV-1 infection was 101% (inactive).

As for `C[C@@H](O)[C@H]1C(=O)N2C(C(=O)O)=C(S[C@@H]3CN[C@H](C(=O)Nc4cccc(C(=O)O)c4)C3)[C@H](C)[C@H]12` [Ertapenem sodium], the HSV-1 infection was 109% (inactive).

On to `CCC[C@@H]1C[C@@H](C(=O)N[C@@H]([C@H]2O[C@H](SC)[C@H](O)[C@@H](O)[C@H]2O)[C@H](C)Cl)N(C)C1` [Clindamycin], for which the HSV-1 infection is 83.9% (inactive).

`CCC[C@@H]1C[C@@H](C(=O)N[C@@H]([C@H]2O[C@H](SC)[C@H](O)[C@@H](O)[C@H]2O)[C@@H](C)O)N(C)C1` [Lincomycin HCl]: the HSV-1 infection was 15.9% (active).

As to `CCC[C@@H]1C[C@@H](C(=O)N[C@@H]([C@H]2O[C@H](SC)[C@H](O)[C@@H](O)[C@H]2O)[C@H](C)Cl)N(C)C1` [Clindamycin HCl], the HSV-1 infection was 87.2% (inactive).

Regarding `CCC[C@@H]1C[C@@H](C(=O)N[C@@H]([C@H]2O[C@H](SC)[C@H](OP(=O)(O)O)[C@@H](O)[C@H]2O)[C@H](C)Cl)N(C)C1` [Clindamycin Phosphate], the HSV-1 infection is 125% (inactive).

Turning to `CCC[C@@H]1C[C@@H](C(=O)N[C@@H]([C@H]2O[C@H](SC)[C@H](O)[C@@H](O)[C@H]2O)[C@@H](C)O)N(C)C1` [Lincomycin Hydrochloride Monohydrate], the HSV-1 infection is 86.4% (inactive).
